Among all 5,500 compounds or so, about 2,000 (36%) were called active. About 18% were inconclusive and are not listed. No stated cut-off is given here; in the data, active means normalized growth mostly below about 0.91 (no sharp cut-off); inconclusive means no clear call, values can overlap the other calls; inactive means mostly above about 0.92. The list shows a part of the results.
Assay: chemical genetic growth profiling, strain panel (AID 1159580);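 further: tested at 20 µM; growth read once vehicle control cultures reached saturation at 30 °C; 1 = growth at the plate median or of vehicle wells; lower values mean less growth of the strain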
Details: growth OD
[1] = S. cerevisiae deletion strains, locus YAL040C, strain CLN3, active compounds read low
[2] = S. cerevisiae deletion strains, locus YCL061C, strain MRC1 (second series), active compounds read low
[3] = S. cerevisiae deletion strains, locus YDR363W, strain ESC2, active compounds read low
[4] = S. cerevisiae deletion strains, locus YER002W, strain NOP16, active compounds read low
[5] = S. cerevisiae deletion strains, locus YNL128W, strain TEP1, active compounds read low
[6] = S. cerevisiae deletion strains, locus YNL153C, strain GIM3, active compounds read low
[7] = S. cerevisiae deletion strains, locus YNL175C, strain NOP13, active compounds read low
[8] = S. cerevisiae deletion strains, locus YNL197C, strain WHI3, active compounds read low
[9] = S. cerevisiae deletion strains, locus YNL224C, strain SQS1, active compounds read low
[10] = S. cerevisiae deletion strains, locus YOR083W, strain WHI5 (second series), active compounds read low
[11] = S. cerevisiae deletion strains, locus YGR078C, strain PAC10, active compounds read low
[12] = S. cerevisiae deletion strains, locus YGR229C, strain SMI1, active compounds read low
[13] = S. cerevisiae deletion strains, locus YJR075W, strain HOC1, active compounds read low
[14] = S. cerevisiae deletion strains, locus YPL055C, strain LGE1, active compounds read low
[15] = S. cerevisiae deletion strains, locus YPL241C, strain CIN2, active compounds read low

Measured: normalized growth

CCCn1c(=O)c2[nH]c(-c3ccc(S(=O)(=O)O)cc3)nc2n(CCC)c1=O
inactive: [1] 0.994 | [2] 1.01 | [3] 0.958 | [4] 0.997 | [5] 1 | [6] 1.01 | [7] 0.985 | [8] 0.99 | [9] 1 | [10] 0.979

CC(C)CC(NP(=O)(O)O[C@@H]1O[C@@H](C)[C@H](O)[C@@H](O)[C@H]1O)C(=O)NC(Cc1c[nH]c2ccccc12)C(=O)O (stereo partly specified)
inactive: [1] 1.01 | [2] 1.01 | [3] 1.01 | [4] 1 | [11] 1.02 | [12] 1.03 | [13] 1.03 | S. cerevisiae deletion strains, locus YMR307W, strain GAS1, active compounds read low 0.994 | [5] 0.993 | [6] 1.04 | [7] 0.998 | [8] 1 | [9] 0.997 | [10] 1.01 | [14] 1.02 | [15] 1.01

O=C1NC(c2c(F)cccc2Cl)Nc2ccccc21 (stereo unspecified)
inactive: S. cerevisiae deletion strains, locus YAL013W, strain DEP1, active compounds read low 1.01 | S. cerevisiae deletion strains, locus YBR229C, strain ROT2, active compounds read low 1.01 | S. cerevisiae deletion strains, locus YCL061C, strain MRC1, active compounds read low 1.03 | S. cerevisiae deletion strains, locus YDL101C, strain DUN1, active compounds read low 1.02 | S. cerevisiae deletion strains, locus YDL134C, strain PPH21, active compounds read low 1 | S. cerevisiae deletion strains, locus YDR150W, strain NUM1, active compounds read low 0.987 | S. cerevisiae deletion strains, locus YEL061C, strain CIN8, active compounds read low 1 | [11] 1.03 | [12] 0.988 | S. cerevisiae deletion strains, locus YHR030C, strain SLT2, active compounds read low 1 | S. cerevisiae deletion strains, locus YHR087W, strain rtc3, active compounds read low 1.02 | S. cerevisiae deletion strains, locus YJL187C, strain SWE1, active compounds read low 1 | S. cerevisiae deletion strains, locus YJR043C, strain POL32, active compounds read low 0.998 | [13] 0.998 | S. cerevisiae deletion strains, locus YKL190W, strain CNB1, active compounds read low 1.01 | S. cerevisiae deletion strains, locus YLR039C, strain RIC1, active compounds read low 0.94 | S. cerevisiae deletion strains, locus YLR058C, strain SHM2 (second series), active compounds read low 1.02 | S. cerevisiae deletion strains, locus YLR085C, strain ARP6, active compounds read low 0.984 | S. cerevisiae deletion strains, locus YLR262C, strain YPT6, active compounds read low 0.926 | S. cerevisiae deletion strains, locus YML094W, strain GIM5, active compounds read low 1.05 | S. cerevisiae deletion strains, locus YMR219W, strain ESC1, active compounds read low 1 | S. cerevisiae deletion strains, locus YMR263W, strain SAP30, active compounds read low 0.978 | [6] 1.01 | S. cerevisiae deletion strains, locus YNL298W, strain CLA4 (second series), active compounds read low 0.979 | S. cerevisiae deletion strains, locus YNL322C, strain KRE1, active compounds read low 1 | S. cerevisiae deletion strains, locus YNR030W, strain Alg12, active compounds read low 1.02 | [14] 1 | [15] 1.04 | S. cerevisiae deletion strains, locus YPR135W, strain CTF4, active compounds read low 1.06 | S. cerevisiae strains, strain wild type, active compounds read low 1.01
